“And” between values parts separate entries of the source, which are not always exact repeats. Identical values can stand only once. The panel holds about 79,000 compounds, 15% with a hit somewhere; the sample as a whole holds those more often. Some structures have more than one record in an assay (separate samples or runs), and their calls can disagree. The source made the active and inactive calls. Rule as the data show it: active = growth inhibition above about 70%; inactive = the rest.

The first assay can be described thus: NCI Yeast Anticancer Drug Screen. Data for the mec2-1 strain (AID 157). The following applies: S. cerevisiae mec2-1 strain, at 50.0 µM (retest, dose inferred, filed as 5.0), stronger effect = higher value. In outline:
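Mutant yeast (mec2-1) grown with compound; growth inhibition relative to vehicle control reported.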
Regarding `O=[N+]([O-])c1cc[n+]([O-])cc1`, the growth inhibition is -19% (inactive) and 38% (inactive).
Same read-out and setting: in the case of `CC1(C)CC(=O)C(/C=N/c2nc(-c3ccccc3)cs2)=C(O)C1` it was 32% (inactive); in that of `Nc1nc(N)c2nc(CNc3ccc(C(=O)NC(CCC(=O)O)C(=O)O)cc3F)cnc2n1` (stereo unspecified), 97% (active); in that of `COC(=O)CC1(O)C(/C=C/c2ccccc2)C(C(=O)OC)C(=O)C(C(=O)OC)C1C(=O)OC` (stereo unspecified), 20% (inactive).
The same measure, in the same setting: in the case of `CC(C)(C)c1ccc(NS(=O)(=O)c2ccc(N)cc2)cc1` it was -5% (inactive); in that of `CCN(CC)CCNc1ccc([N+](=O)[O-])c2nc3ccccc3c(N)c12`, -2% (inactive); in that of `CCCCN(CCCC)C(=O)/C=C/c1ccccc1`, 85% (active).
The same measure, in the same setting: in the case of `O=c1[nH]c(-c2ccccc2)nc2c1sc1nc3ccccc3n12` it was 9% (inactive); in that of `O=[N+]([O-])c1ccc2c(c1)/C(=N/N=C1c3ccccc3Cc3ccccc31)c1cc([N+](=O)[O-])cc([N+](=O)[O-])c1-2`, 96% (active).
In the case of `CC(C)C(C)/C=C\C(C)C1CCC2C3=CC=C4CC(O)CCC4(C)C3CCC21C` (stereo unspecified), the growth inhibition is 99% (active).
Still for that read-out and setting: under `O=C1Nc2ccc(Br)cc2C1=Nc1ccc2c(c1)OCO2` stands 56% (inactive); under `CCCCOCn1c(=O)[nH]c(=O)c2cc(Br)ccc21`, 11% (inactive).
As to `Cc1ccc(S/C(=C\C(=O)O)c2ccccc2)cc1`, the growth inhibition is -1% (inactive).
Turning to `O=[N+]([O-])/C=C/c1cc(Cl)c(/C=C/[N+](=O)[O-])cc1Cl`, the growth inhibition was 56% (inactive).
On the same count and under the same terms, under `Cc1cc(S(=O)(=O)Nc2nnc3cnc4ccccc4n23)c(S)cc1Cl` stands 61% (inactive); under `O=C(/C=C/c1cc(Cl)cc(Cl)c1O)c1cccc(O)c1`, 99% (active); under `NC1CCCCC1N.Nc1c(N=Nc2ccc(-c3ccc(N=Nc4cc(S(=O)(=O)[O-])c5ccccc5c4N)cc3)cc2)cc(S(=O)(=O)[O-])c2ccccc12.[OH3+].[OH3+].[Pt+4]`, 84% (active).
Still for that read-out and setting: under `COC(=O)CCC(NC(=S)N/N=C(\C)c1ccccn1)C(=O)OC` (stereo unspecified) stands 78% (active); under `NC(=O)C(=O)NNc1ccccc1`, 4% (inactive); under `COc1cc(C2SCC(=O)N2c2ccc(-c3ccc(-n4c(-c5ccccc5)nc5ccccc5c4=O)cc3)cc2)ccc1O` (stereo unspecified), 21% (inactive).
On the same count and under the same terms, under `COc1ccc(/C=C/c2sc3ccccc3[n+]2CCCCI)cc1OC` stands 56% (inactive); under `Cc1c(C(C)C)cc(OCCO)cc1C(C)C`, -11% (inactive); under `Cc1cc(NCCCCCCCCNc2cc(C)nc3cc(N)ccc23)c2ccc(N)cc2n1`, 98% (active).
In the case of `C=C(Cl)COC(=O)Nc1cccc(Cl)c1`, the growth inhibition was 19% (inactive).
On the same count and under the same terms, under `CC(=O)OC1CC2C(C)(C)C(=O)C=C[C@]2(C)C2CCC3(C)C(=CCC3[C@H](CO)C[C@H](O)C(=O)C(C)(C)O)[C@]12C` (stereo partly specified) stands 12% (inactive); under `COc1ccc(/C=C/C(=O)c2ccccc2)cc1OC`, 59% (inactive); under `COc1c(O)c(C=O)c(Br)c(C=O)c1O`, 98% (active).
On the same count and under the same terms, under `O=[N+]([O-])c1cc(Cl)cnc1Br` stands 70% (active).
With `Cc1ccc2c(c1)C1(SC(C)C(=O)N1c1ccc(Cl)cc1)C(=O)N2` (stereo unspecified), the growth inhibition is 17% (inactive).
In the case of `COc1cc(CSc2ccc(O)cc2)cc(O)c1O`, the growth inhibition was -6% (inactive).
Same read-out and setting: under `Cc1ccc2c3ccc4c(c3n(C)c2c1)C(=O)C=CC4=O` stands 42% (inactive); under `O=C(Nc1ccc(Cl)cc1)Nc1nnc2nc(C(C(=O)c3cccc([N+](=O)[O-])c3Cl)c3nc4nnc(NC(=O)Nc5ccc(Cl)cc5)n4[nH]c3=O)c(=O)[nH]n12`, 10% (inactive); under `O=C(O)C1CC(c2ccccc2)=NN1c1ccccc1` (stereo unspecified), 84% (active).
On the same count and under the same terms, under `CCCCc1ccc(-n2c(C)c(COC(=O)NC)c(COC(=O)NC)c2C)cc1` stands 98% (active); under `CCC(=O)c1cc(C(=O)C(=S)SC)cc(C(=O)C(=S)SC)c1`, 96% (active); under `CCn1c(O)c(C=Nc2ccccc2)s/c1=N/Nc1nc(-c2ccccc2)cs1`, 11% (inactive).
Same read-out and setting: in the case of `Cc1ccccc1N=C(NO)c1ccccc1` it was 14% (inactive).
Take `Cc1nc2ccccc2nc1NNc1ccccc1`: the growth inhibition was 39% (inactive).

The assay is the same for the next values; noted with them: S. cerevisiae mec2-1 strain, at 50.0 µM, stronger effect = higher value.
For `O=[N+]([O-])c1cc[n+]([O-])cc1`, the growth inhibition was 52% (inactive) and 57.5% (inactive).
Regarding `CC1(C)CC(=O)C(/C=N/c2nc(-c3ccccc3)cs2)=C(O)C1`, the growth inhibition was 20.1% (inactive).
In the case of `Nc1nc(N)c2nc(CNc3ccc(C(=O)NC(CCC(=O)O)C(=O)O)cc3F)cnc2n1` (stereo unspecified), the growth inhibition was 86.7% (active).
Same read-out and setting: in the case of `COC(=O)CC1(O)C(/C=C/c2ccccc2)C(C(=O)OC)C(=O)C(C(=O)OC)C1C(=O)OC` (stereo unspecified) it was 50% (inactive).
The same measure, in the same setting: in the case of `CC(C)(C)c1ccc(NS(=O)(=O)c2ccc(N)cc2)cc1` it was 94.3% (active).
On the same count and under the same terms, under `CCN(CC)CCNc1ccc([N+](=O)[O-])c2nc3ccccc3c(N)c12` stands 35.2% (inactive).
Turning to `CCCCN(CCCC)C(=O)/C=C/c1ccccc1`, the growth inhibition is 92.2% (active).
On the same count and under the same terms, in the case of `O=c1[nH]c(-c2ccccc2)nc2c1sc1nc3ccccc3n12` it was -15.2% (inactive).
In the case of `O=[N+]([O-])c1ccc2c(c1)/C(=N/N=C1c3ccccc3Cc3ccccc31)c1cc([N+](=O)[O-])cc([N+](=O)[O-])c1-2`, the growth inhibition is 81.5% (active).
With `CC(C)C(C)/C=C\C(C)C1CCC2C3=CC=C4CC(O)CCC4(C)C3CCC21C` (stereo unspecified), the growth inhibition is 44.5% (inactive).
For `O=C1Nc2ccc(Br)cc2C1=Nc1ccc2c(c1)OCO2`, the growth inhibition is -5.95% (inactive).
Same read-out and setting: in the case of `CCCCOCn1c(=O)[nH]c(=O)c2cc(Br)ccc21` it was 4.05% (inactive); in that of `Cc1ccc(S/C(=C\C(=O)O)c2ccccc2)cc1`, 28.9% (inactive); in that of `O=[N+]([O-])/C=C/c1cc(Cl)c(/C=C/[N+](=O)[O-])cc1Cl`, 73.5% (active).
Still for that read-out and setting: under `Cc1cc(S(=O)(=O)Nc2nnc3cnc4ccccc4n23)c(S)cc1Cl` stands 1.7% (inactive).
The same measure, in the same setting: in the case of `O=C(/C=C/c1cc(Cl)cc(Cl)c1O)c1cccc(O)c1` it was 95.2% (active); in that of `NC1CCCCC1N.Nc1c(N=Nc2ccc(-c3ccc(N=Nc4cc(S(=O)(=O)[O-])c5ccccc5c4N)cc3)cc2)cc(S(=O)(=O)[O-])c2ccccc12.[OH3+].[OH3+].[Pt+4]`, 80.9% (active); in that of `COC(=O)CCC(NC(=S)N/N=C(\C)c1ccccn1)C(=O)OC` (stereo unspecified), 77.5% (active).
Regarding `NC(=O)C(=O)NNc1ccccc1`, the growth inhibition is 83.8% (active).
With `COc1cc(C2SCC(=O)N2c2ccc(-c3ccc(-n4c(-c5ccccc5)nc5ccccc5c4=O)cc3)cc2)ccc1O` (stereo unspecified), the growth inhibition is 34% (inactive).
The same measure, in the same setting: under `COc1ccc(/C=C/c2sc3ccccc3[n+]2CCCCI)cc1OC` stands 81.4% (active); under `Cc1c(C(C)C)cc(OCCO)cc1C(C)C`, -29.8% (inactive).
With `Cc1cc(NCCCCCCCCNc2cc(C)nc3cc(N)ccc23)c2ccc(N)cc2n1`, the growth inhibition was 91.4% (active).
Turning to `C=C(Cl)COC(=O)Nc1cccc(Cl)c1`, the growth inhibition is 3.15% (inactive).
Still for that read-out and setting: under `CC(=O)OC1CC2C(C)(C)C(=O)C=C[C@]2(C)C2CCC3(C)C(=CCC3[C@H](CO)C[C@H](O)C(=O)C(C)(C)O)[C@]12C` (stereo partly specified) stands 42.8% (inactive); under `COc1ccc(/C=C/C(=O)c2ccccc2)cc1OC`, 54% (inactive) and 84% (active).
In the case of `COc1c(O)c(C=O)c(Br)c(C=O)c1O`, the growth inhibition is 82.1% (active).
On the same count and under the same terms, in the case of `O=[N+]([O-])c1cc(Cl)cnc1Br` it was 76.7% (active); in that of `Cc1ccc2c(c1)C1(SC(C)C(=O)N1c1ccc(Cl)cc1)C(=O)N2` (stereo unspecified), 98.5% (active); in that of `COc1cc(CSc2ccc(O)cc2)cc(O)c1O`, 54.1% (inactive).
On the same count and under the same terms, in the case of `Cc1ccc2c3ccc4c(c3n(C)c2c1)C(=O)C=CC4=O` it was 51.5% (inactive).
On to `O=C(Nc1ccc(Cl)cc1)Nc1nnc2nc(C(C(=O)c3cccc([N+](=O)[O-])c3Cl)c3nc4nnc(NC(=O)Nc5ccc(Cl)cc5)n4[nH]c3=O)c(=O)[nH]n12`, for which the growth inhibition is 99.5% (active).
For `O=C(O)C1CC(c2ccccc2)=NN1c1ccccc1` (stereo unspecified), the growth inhibition was 59.8% (inactive).
Same read-out and setting: in the case of `CCCCc1ccc(-n2c(C)c(COC(=O)NC)c(COC(=O)NC)c2C)cc1` it was 92.6% (active).
The same measure, in the same setting: in the case of `CCC(=O)c1cc(C(=O)C(=S)SC)cc(C(=O)C(=S)SC)c1` it was 86.8% (active); in that of `CCn1c(O)c(C=Nc2ccccc2)s/c1=N/Nc1nc(-c2ccccc2)cs1`, 23.8% (inactive); in that of `Cc1ccccc1N=C(NO)c1ccccc1`, 82.8% (active).
Take `Cc1nc2ccccc2nc1NNc1ccccc1`: the growth inhibition was 41.6% (inactive).

(Values after PubChem BioAssay (NCI).)
